An excerpt weighted towards active compounds, which were near 12% of everything screened.
Sfp inh – blocks B. subtilis Sfp PPTase activity; Biochemical Sfp PPTase activity, qHTS; Potency, µM, for inactives: largest response in the series, negative = inhibition, hits mostly inhibitors; Q9F4F7; 310,000 tested, 3.5% active;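 further: the enzyme is Sfp with the accession as filed and its product quenches rhodamine fluorescence; 0% = enzyme reaction without inhibitor and -100% = no enzyme wells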
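Sfp 15 nM + cpd, 15 min RT; start w/ rhodamine-CoA 5 uM, BHQ-2-YbbR 12.5 uM (final); 50 mM Hepes pH 7.6, 10 mM MgCl2, 0.01% NP-40, 0.01% BSA; read 525/598 nm at 0 and 30 min.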
JMJD2A Tudor – inhibitors of human JMJD2A Tudor domain. O75164. AlphaScreen JMJD2A-Tudor / H3K4me3 peptide binding. Potency, µM (doses to about 114 µM), without a hit: at the highest dose activity change, negative = inhibition, most hits filed as inhibitors. 390,000 tested, 4.4% active; further: on the % scale 0 is the no-effect control and ±100 the full control effect; nearly all actives have a fitted effect of over 50% in size
G9a block – blocks human histone lysine methyltransferase G9a; 350,000 tested, 8.8% active; Potency, µM (highest dose often 102 µM), for the others: at the highest dose activity, negative = inhibition, actives largely listed as inhibitors; G9a H3K9 monomethylation, AlphaScreen, 2 h; further: on the % scale 0 is the no-effect control and ±100 the full control effect; nearly all actives have a fitted effect of over 75% in size
Target sequence (Q96KQ7 913-1193 limits assumed): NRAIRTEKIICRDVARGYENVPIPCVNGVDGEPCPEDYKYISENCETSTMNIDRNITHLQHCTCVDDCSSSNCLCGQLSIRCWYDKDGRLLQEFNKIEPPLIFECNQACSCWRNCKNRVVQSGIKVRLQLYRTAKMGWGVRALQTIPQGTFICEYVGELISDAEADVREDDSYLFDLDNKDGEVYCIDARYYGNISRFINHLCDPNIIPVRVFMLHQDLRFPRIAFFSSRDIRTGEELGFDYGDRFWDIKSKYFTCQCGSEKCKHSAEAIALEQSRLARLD
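Chemiluminescent proximity detection of H3K9 monomethylation, read after 10 min bead incubation in the dark. Reaction: 20 nM G9a, 500 nM biotin-H3K9 peptide, 20 uM SAM cofactor, 2 h, room temperature, following 15 min enzyme-compound preincubation.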
BAZ2B inh – blocks human BAZ2B; Potency, µM (highest dose often 114 µM), inactives show at the highest dose activity change, negative = inhibition, most hits filed as inhibitors; 360,000 tested, 4.4% active; Q9UIF8; AID 504333; AlphaScreen BAZ2B-H3K14Ac peptide displacement; further: on the % scale 0 is the no-effect control and ±100 the full control effect; nearly all actives have a fitted effect of over 60% in size
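AlphaScreen displacement: compounds (up to 110uM) incubated 30 min at room temperature with a preformed 50 nM BAZ2B/50 nM biotinylated H3K14Ac peptide complex in PBS pH 7.4 with Tween-20. Donor and acceptor beads at 10 ug/mL final added, 20 min light-protected before reading.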
HP1b chromo inh – HP1-beta chromodomain-methylated histone interaction inhibition; Potency, µM (top dose mostly 114 µM), for inactives: top-dose activity change, negative = inhibition, usual class: inhibitors; 390,000 tested, 0.56% active; AlphaScreen HP1-beta / biotin-H3K9me3 peptide binding; AID 540317; P83916; further: nearly all actives have a fitted effect of over 70% in size
Target sequence (P83916 whole entry, looked up): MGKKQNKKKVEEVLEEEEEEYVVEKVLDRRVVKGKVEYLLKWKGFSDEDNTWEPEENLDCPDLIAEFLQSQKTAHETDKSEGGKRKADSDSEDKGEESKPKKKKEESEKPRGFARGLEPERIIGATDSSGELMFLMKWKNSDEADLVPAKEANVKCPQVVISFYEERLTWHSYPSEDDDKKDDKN
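AlphaScreen: HP1-beta (50 nM) preformed 30 min with biotin-H3(1-18)K9me3 peptide (50 nM) in PBS pH 7.4, 0.01% Tween-20. Compound added for 30 min at RT, then streptavidin donor/nickel chelate acceptor beads (10 ug/mL) for 30 min.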
Active calls of the source: *; ? = inconclusive; · = no result given; ! = not active in a repeat; [ ] = dose if it differs, or a comment. The call rests on the fitted dose curve; in most records, active means well fitted curve in the direction sought with a large enough effect; inconclusive means small, poorly fitted or top-dose-only effect, or another doubt; inactive means no such curve, though single readings can be large; an effect the other way counts as inactive or inconclusive. Potency means the concentration at half of the fitted maximal effect.

SMILES	Sfp inh	JMJD2A Tudor	G9a block	BAZ2B inh	HP1b chromo inh
C=CCSc1nnc(C)c(/C=C/Nc2ccc(Cl)cc2)n1	-11.5%	39.8µM*	?	-20.9%	-8.6%
CCOC(=O)C1=C(C)NC2=C(C(=O)c3ccccc32)C1c1ccc([N+](=O)[O-])o1 (configuration not stated)	35.5µM*	22.4µM*	·	11.2µM*	50.1µM*
C=CCn1c(=O)c(C(=O)NCc2ccc3c(c2)OCO3)c(O)c2cc(OC)c(OC)cc21	23.9%	-4.2%	9.3%	-3.8%	23.8%
COc1ccc(/C=C2\N=C(C(C)(C)C)OC2=O)c(OC)c1	14.0%	-25.7%	-11.3%[59 µM]	-14.8%	18.0%[57 µM]
Cc1ccc(/C(O)=C2\C(=O)C(=O)N(c3cc(C)on3)C2c2cccc(Cl)c2)cc1 (configuration not stated)	23.5%	-15.9%	44.7µM*	-5.1%	29.7%
CN(C)c1ccc(NC2=C(Cl)C(=O)c3ccccc3C2=O)cc1	?	6.31µM*	2.24µM*	2.51µM*	5.01µM*
CCN(CC)c1ccc(/C=N/N2CCN(Cc3ccc(C)cc3C)CC2)c(O)c1	2.7%	22.4µM*	?	10µM*	20µM*
O=C(c1ccc(NC(=S)NCc2ccc(Cl)cc2)cc1)N1CCCCC1	12.5%	-7.5%	-5.1%	-5.5%	39.5%
O=c1c(-c2nnc(SCc3ccc(Cl)cc3Cl)o2)cccn1Cc1ccccc1	3.6%	10.8%	89.9%	9.3%	99.9%
Cc1ccc(S(=O)(=O)Cn2nnnc2CN(Cc2ccco2)Cc2cccs2)cc1	13.8%	-7.2%	20µM*	-0.8%	15.2%
CN1CCN(c2ccc(NC(=O)COc3cccc4ccccc34)cc2)CC1	-6.0%	?	?	?	-10.4%
COc1ccc(S(=O)(=O)Nc2ccc(-n3cnnn3)cc2)cc1Br	·	-5.8%	56.2µM*	-5.7%	25.5%
CCOCCN1CCN(C2c3ccccc3CSc3ccccc32)CC1 (configuration not stated)	·	12.6µM*	·	·	?
CCOc1cccc(/C=N/NC(=O)c2cccnc2)c1O	19.7%	89.1µM*	32.2%	31.6µM*	58.2%
O=C(OCC#CCSc1nnc(-c2cccc3ccccc23)o1)c1sc2ccccc2c1Cl	·	2.7%	·	·	·
CCn1c(=O)c(C(=O)NCc2ccc(Cl)cc2)c(O)c2ccccc21	13.0%	35.2%	35.4%[59 µM]	?	133.8%
O=C(Nc1ccc(F)cc1)C(=O)c1c(O)[nH]c2ccc([N+](=O)[O-])cc12	?	?	31.6µM*	?	-17.2%
Cc1ccc(S(=O)(=O)CC(O)COc2ccc(C#N)cc2)cc1 (configuration not stated)	5.9%	-11.0%	23.4%[59 µM]	4.4%	6.0%
Nc1cccn2c(-c3ccc(Cl)c(Cl)c3)cnc12	-17.5%	50.1µM*	44.7µM*	39.8µM*	?
Cn1c(=O)n(C)c2cc([N+](=O)[O-])c(N3CCN(S(=O)(=O)c4ccc5ccccc5c4)CC3)cc21	-3.6%	-20.3%	9.6%[59 µM]	-6.0%	-2.9%
O=C(Nc1nc(-c2ccccc2)cs1)c1ccc(Br)o1	25.1µM*	-30.8%	?	-29.8%	?
COc1ccc(S(=O)(=O)Nc2nnc(C(C)C)s2)cc1	-4.6%	?	?	8.4%	-3.4%
COc1cc2c(cc1OC)/C(=C/C(=O)c1ccc([N+](=O)[O-])c(C)c1)NCC2	-8.0%	20µM*	-7.1%	-30.3%	9.4%
COc1ccc(NC(=O)C2c3cc(OC)c(OC)cc3C(=O)N(C)C2c2cccnc2)cc1OC (configuration not stated)	10.5%	-12.3%	·	1.5%	52.6%
COc1ccccc1Cn1c(CNS(=O)(=O)c2ccc3c(c2)CCCC3)nc2cccnc21	·	-23.9%	10.8%[59 µM]	-9.0%	9.9%[57 µM]
SMILES	Sfp inh	JMJD2A Tudor	G9a block	BAZ2B inh	HP1b chromo inh
O=C(N/N=C/c1ccc(N2CCOCC2)o1)c1cccc(C(F)(F)F)c1	3.55µM*	?	8.91µM*	0.8%	-2.0%
Nc1cc(C(=O)O)ccc1Nc1ccccc1	13.1%	-22.3%	-39.9%[12.7 µM]	-32.5%	9.1%
CCS(=O)(=O)Nc1ccc(Cc2ccc(NS(=O)(=O)CC)cc2)cc1	-30.0%	-7.1%	50.1µM*	7.0%	18.9%
COc1ccccc1NC(=O)Nc1nc(CC(=O)Nc2ccc(F)cc2)cs1	·	-1.4%	-32.6%	-8.7%	26.4%
C/C(N)=C(/C#N)C(=O)COC(=O)c1cc(-c2ccc(Br)cc2)nc2ccccc12	3.0%	-4.1%	1.78µM*	16.3%	14.1%
CCN(CC)C(c1ccc(C)cc1)c1nnnn1C1CCCCC1 (configuration not stated)	3.3%	-30.6%	3.9%[59 µM]	7.4%	25.6%
COCCCN1C(=O)c2ccc(C(=O)O)cc2C1=O	15.4%	-18.6%	14.2%[12.7 µM]	3.1%	28.6%
COc1ccc(-c2nc(S(=O)(=O)c3ccc(C)cc3)c(NCc3ccccc3)o2)cc1	·	?	11.2µM*	-27.4%	16.1%
Cc1ccc(Cl)cc1NC(=O)Nc1cccs1	50.1µM*	-16.8%	?	-7.8%	24.6%
COc1ccc(CN2CCN(C(=O)CC(C)C)CC2)cc1	-33.5%	7.94µM*	·	?	?
Cc1cccc(NS(=O)(=O)c2cccs2)c1	7.7%	-27.6%	-8.4%[12.7 µM]	-2.2%	17.9%
CCn1c(CC(=O)Nc2ccc(C)cc2)n[nH]c1=S	0.2%	3.55µM*	5.01µM*	?	8.4%
S=c1[nH]nc(CN2CCCCC2)n1Cc1ccccc1	15.0%	12.6µM*	22.4µM*	-22.8%	20.7%
O=c1c2ccccc2nc(COc2ccccc2)n1/N=C/c1ccco1	-15.9%	-19.4%	3.1%	-4.2%	9.0%
Cc1cc2c(Nc3ccccc3)ncnc2s1	0.3%	-4.8%	?	-13.2%	23.7%
CC(C)c1ccc(/C=C2\SC(=S)N(CC(=O)NCCCN3CCOCC3)C2=O)cc1	-28.7%	?	79.4µM*	31.6µM*	?
O=C(CNc1ccc2ccccc2c1)N/N=C/c1cc2ccccc2nc1Cl	-22.7%	?	10µM*	?	-12.7%
CCOc1ccc(NS(=O)(=O)c2ccc3[nH]cc(C(=O)N(C)Cc4ccccc4)c(=O)c3c2)cc1	·	-24.4%	?	?	-35.4%
CCOc1ccc(NC(=O)c2cc(CN3CCCC3)on2)cc1	·	-16.0%	-13.6%[59 µM]	-12.7%	-8.5%
Cc1ccc(C(=O)NCCc2c[nH]c3ccccc23)c(C)c1	0.7%	-26.2%	-44.4%	50.1µM*	-8.2%
Cc1cc(NC(=O)CSc2nnnn2-c2ccccc2F)no1	13.4%	-7.4%	11.1%	0.3%	2.7%
CCN(CCNCC(O)COc1ccccc1C(C)C)c1cccc(C)c1 (configuration not stated)	44.7µM*	0.794µM*	10µM*	28.2µM*	?
O=S(=O)(Nc1ccncc1Cl)c1ccc2ccccc2c1	2.0%	0.7%	44.7µM*	-13.6%	50.2%
C[C@@H]1CC(=O)[C@H]2CC(CO)=CCC[C@@H]2[C@@]1(C)CC/C(=C/CO)CO	·	-21.1%	-9.5%[12.7 µM]	-2.1%	19.6%
